Experimental data as given in PubChem BioAssay AID1159580 (chemical genetic matrix, 2015).
Values joined by “and” are separate entries in the source; they are usually repeats but may differ in a detail not shown here. Equal values may be shown once. In all, about 5,500 compounds went through this assay and about 2,000 (36%) were called active. About 18% were inconclusive and are not listed. This is one part of the list. Values without a mark were called inactive. No stated cut-off is given here; in the data, active means normalized growth mostly below about 0.91 (no sharp cut-off); inconclusive means no clear call, values can overlap the other calls; inactive means mostly above about 0.92.

Test: chemical genetic growth profiling, strain panel (AID 1159580);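 further: tested at 20 µM; growth read once vehicle control cultures reached saturation at 30 °C; 1 = growth at the plate median or of vehicle wells; lower values mean less growth of the strain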
Details: S. cerevisiae deletion strains, growth OD

Q: For `CC1=C2CCC3C(CC[C@]4(C)C(=O)CCC34)[C@@]2(C)CCC1=O` (some centres not stated), which normalized growth (locus YAL013W, strain DEP1, active compounds read low) is on record?
A: 0.961

Q: And the normalized growth (locus YAL021C, strain ccr4, active compounds read low)?
A: 0.899 (active)

Q: And the normalized growth (locus YAL026C, strain drs2, active compounds read low)?
A: 0.978

Q: What about the normalized growth (locus YAL030W, strain snc1, active compounds read low) of the same molecule?
A: 0.993

Q: What about the normalized growth (locus YBL061C, strain skt5, active compounds read low) of the same molecule?
A: 0.997

Q: What about the normalized growth (locus YBR009C, strain hhf1, active compounds read low) of the same molecule?
A: 0.956

Q: What about the normalized growth (locus YBR021W, strain FUR4, active compounds read low) of the same molecule?
A: 0.798 (active)

Q: What about the normalized growth (locus YBR023C, strain chs3, active compounds read low) of the same molecule?
A: 0.977

Q: And the normalized growth (locus YBR171W, strain sec66, active compounds read low)?
A: 0.977

Q: What about the normalized growth (locus YBR229C, strain ROT2, active compounds read low) of the same molecule?
A: 0.981

Q: What about the normalized growth (locus YBR231C, strain swc5, active compounds read low) of the same molecule?
A: 1.04

Q: What about the normalized growth (locus YBR279W, strain paf1, active compounds read low) of the same molecule?
A: 0.972

Q: What about the normalized growth (locus YCL011C, strain gbp2, active compounds read low) of the same molecule?
A: 0.968

Q: And the normalized growth (locus YCL016C, strain dcc1, active compounds read low)?
A: 0.947

Q: What about the normalized growth (locus YCL029C, strain bik1, active compounds read low) of the same molecule?
A: 0.969

Q: What about the normalized growth (locus YCL061C, strain MRC1, active compounds read low) of the same molecule?
A: 0.967

Q: What about the normalized growth (locus YCL069W, strain vba3, active compounds read low) of the same molecule?
A: 0.983

Q: What about the normalized growth (locus YCR088W, strain abp1, active compounds read low) of the same molecule?
A: 1.01

Q: And the normalized growth (locus YDL005C, strain med2, active compounds read low)?
A: 0.993

Q: And the normalized growth (locus YDL035C, strain GPR1, active compounds read low)?
A: 0.922

Q: And the normalized growth (locus YDL040C, strain nat1, active compounds read low)?
A: 0.999

Q: What about the normalized growth (locus YDL074C, strain BRE1, active compounds read low) of the same molecule?
A: 0.915

Q: What about the normalized growth (locus YDL101C, strain DUN1, active compounds read low) of the same molecule?
A: 0.986

Q: What about the normalized growth (locus YDL134C, strain PPH21, active compounds read low) of the same molecule?
A: 0.981

Q: What about the normalized growth (locus YDL185W, strain tfp1, active compounds read low) of the same molecule?
A: 0.962

Q: And the normalized growth (locus YDL192W, strain arf1, active compounds read low)?
A: 0.916 (active)

Q: What about the normalized growth (locus YDR001C, strain nth1, active compounds read low) of the same molecule?
A: 0.997

Q: And the normalized growth (locus YDR069C, strain doa4, active compounds read low)?
A: 1

Q: What about the normalized growth (locus YDR101C, strain arx1, active compounds read low) of the same molecule?
A: 0.982

Q: And the normalized growth (locus YDR137W, strain rgp1, active compounds read low)?
A: 0.693 (active)

Q: What about the normalized growth (locus YDR150W, strain NUM1, active compounds read low) of the same molecule?
A: 0.986

Q: What about the normalized growth (locus YDR159W, strain sac3, active compounds read low) of the same molecule?
A: 0.998

Q: And the normalized growth (locus YDR162C, strain NBP2, active compounds read low)?
A: 0.842

Q: What about the normalized growth (locus YDR195W, strain ref2) of the same molecule?
A: 1.15 [resistant] (active)

Q: What about the normalized growth (locus YDR297W, strain sur2, active compounds read low) of the same molecule?
A: 0.995

Q: What about the normalized growth (locus YDR318W, strain mcm21, active compounds read low) of the same molecule?
A: 0.941

Q: And the normalized growth (locus YDR334W, strain swr1, active compounds read low)?
A: 1.01

Q: And the normalized growth (locus YDR335W, strain msn5, active compounds read low)?
A: 0.961

Q: And the normalized growth (locus YDR388W, active compounds read low)?
A: 0.946

Q: And the normalized growth (locus YDR392W, strain spt3, active compounds read low)?
A: 0.565 (active)

Q: And the normalized growth (locus YDR502C, strain sam2, active compounds read low)?
A: 0.895 (active)

Q: And the normalized growth (locus YEL003W, strain gim4, active compounds read low)?
A: 0.971

Q: And the normalized growth (locus YEL037C, strain rad23, active compounds read low)?
A: 0.985

Q: And the normalized growth (locus YEL061C, strain CIN8 (second series), active compounds read low)?
A: 0.992

Q: What about the normalized growth (locus YEL061C, strain CIN8, active compounds read low) of the same molecule?
A: 0.967

Q: What about the normalized growth (locus YER015W, strain faa2, active compounds read low) of the same molecule?
A: 0.964

Q: And the normalized growth (locus YER016W, strain bim1, active compounds read low)?
A: 0.991

Q: And the normalized growth (locus YER110C, active compounds read low)?
A: 0.957

Q: What about the normalized growth (locus YER111C, strain swi4, active compounds read low) of the same molecule?
A: 0.989

Q: What about the normalized growth (locus YER155C, strain BEM2 (second series), active compounds read low) of the same molecule?
A: 0.904

Q: What about the normalized growth (locus YER155C, strain BEM2, active compounds read low) of the same molecule?
A: 0.997

Q: What about the normalized growth (locus YER167W, strain BCK2, active compounds read low) of the same molecule?
A: 0.931

Q: What about the normalized growth (locus YFR010W, strain ubp6, active compounds read low) of the same molecule?
A: 1.02

Q: What about the normalized growth (locus YGL078C, strain dbp3, active compounds read low) of the same molecule?
A: 0.947

Q: What about the normalized growth (locus YGL086W, strain mad1, active compounds read low) of the same molecule?
A: 0.936

Q: And the normalized growth (locus YGL167C, strain pmr1, active compounds read low)?
A: 0.963

Q: What about the normalized growth (locus YGL173C, strain kem1, active compounds read low) of the same molecule?
A: 1

Q: What about the normalized growth (locus YGL227W, strain vid30, active compounds read low) of the same molecule?
A: 1.01

Q: And the normalized growth (locus YGL240W, strain doc1, active compounds read low)?
A: 0.941

Q: And the normalized growth (locus YGL248W, strain PDE1, active compounds read low)?
A: 0.981

Q: And the normalized growth (locus YGL253W, strain hxk2, active compounds read low)?
A: 0.979

Q: And the normalized growth (locus YGR078C, strain PAC10, active compounds read low)?
A: 0.959

Q: And the normalized growth (locus YGR135W, strain pre9, active compounds read low)?
A: 0.902

Q: And the normalized growth (locus YGR229C, strain SMI1, active compounds read low)?
A: 0.962

Q: What about the normalized growth (locus YGR252W, strain gcn5, active compounds read low) of the same molecule?
A: 0.836

Q: And the normalized growth (locus YHR013C, strain ard1, active compounds read low)?
A: 0.943

Q: And the normalized growth (locus YHR027C, strain rpn1, active compounds read low)?
A: 0.995

Q: What about the normalized growth (locus YHR030C, strain SLT2, active compounds read low) of the same molecule?
A: 0.975 and 0.95

Q: And the normalized growth (locus YHR079C, strain IRE1 (second series), active compounds read low)?
A: 0.986

Q: What about the normalized growth (locus YHR079C, strain IRE1, active compounds read low) of the same molecule?
A: 0.941

Q: What about the normalized growth (locus YHR094C, strain hxt1, active compounds read low) of the same molecule?
A: 0.984

Q: What about the normalized growth (locus YHR129C, strain ARP1, active compounds read low) of the same molecule?
A: 0.991

Q: What about the normalized growth (locus YHR142W, strain chs7, active compounds read low) of the same molecule?
A: 0.92

Q: And the normalized growth (locus YHR200W, strain rpn10, active compounds read low)?
A: 0.955

Q: What about the normalized growth (locus YIL066C, strain RNR3, active compounds read low) of the same molecule?
A: 0.937

Q: And the normalized growth (locus YIL073C, strain SPO22, active compounds read low)?
A: 0.861

Q: And the normalized growth (locus YIL125W, strain kgd1, active compounds read low)?
A: 0.971

Q: What about the normalized growth (locus YIR030C, strain dcg1, active compounds read low) of the same molecule?
A: 0.971

Q: What about the normalized growth (locus YJL092W, strain hpr5, active compounds read low) of the same molecule?
A: 0.992

Q: And the normalized growth (locus YJL095W, strain BCK1 (second series), active compounds read low)?
A: 0.992

Q: And the normalized growth (locus YJL095W, strain BCK1, active compounds read low)?
A: 0.889 and 0.943

Q: And the normalized growth (locus YJL115W, strain asf1, active compounds read low)?
A: 0.985

Q: What about the normalized growth (locus YJL129C, strain trk1, active compounds read low) of the same molecule?
A: 0.93

Q: And the normalized growth (locus YJL134W, strain LCB3, active compounds read low)?
A: 0.983

Q: And the normalized growth (locus YJL154C, strain vps35, active compounds read low)?
A: 0.993

Q: And the normalized growth (locus YJL164C, strain tpk1, active compounds read low)?
A: 0.938

Q: What about the normalized growth (locus YJL166W, strain qcr8, active compounds read low) of the same molecule?
A: 0.963

Q: What about the normalized growth (locus YJL168C, strain set2, active compounds read low) of the same molecule?
A: 0.978

Q: What about the normalized growth (locus YJL187C, strain SWE1 (second series), active compounds read low) of the same molecule?
A: 0.985

Q: What about the normalized growth (locus YJL187C, strain SWE1, active compounds read low) of the same molecule?
A: 0.989

Q: And the normalized growth (locus YJR043C, strain POL32, active compounds read low)?
A: 0.99

Q: And the normalized growth (locus YJR066W, strain TOR1, active compounds read low)?
A: 0.852
